PubChem BioAssay AID1159580 (chemical genetic matrix, 2015)
“And” between values parts separate entries of the source, which are not always exact repeats. Equal values may be shown once. Out of some 5,500 compounds screened, about 2,000 (36%) were called active. About 18% were inconclusive and are not listed. The list shows a part of the results. Values without a mark were called inactive. Rule as the data show it: active = normalized growth mostly below about 0.91 (no sharp cut-off); inconclusive = no clear call, values can overlap the other calls; inactive = mostly above about 0.92.

Assay: chemical genetic growth profiling, strain panel (AID 1159580);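 also: tested at 20 µM; growth read once vehicle control cultures reached saturation at 30 °C; 1 = growth at the plate median or of vehicle wells; lower values mean less growth of the strain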
Conditions: S. cerevisiae deletion strains, growth OD

Structure (SMILES): C=CC(C1=CC(=O)C=CC1=O)c1ccccc1 (stereo unspecified)
- normalized growth (locus YAL021C, strain ccr4, active compounds read low): 1.01
- normalized growth (locus YAL026C, strain drs2, active compounds read low): 0.983
- normalized growth (locus YAL030W, strain snc1, active compounds read low): 1
- normalized growth (locus YBL061C, strain skt5, active compounds read low): 1
- normalized growth (locus YBR009C, strain hhf1, active compounds read low): 0.995
- normalized growth (locus YBR021W, strain FUR4, active compounds read low): 0.982
- normalized growth (locus YBR023C, strain chs3, active compounds read low): 1.01
- normalized growth (locus YBR171W, strain sec66, active compounds read low): 1.02
- normalized growth (locus YBR229C, strain ROT2, active compounds read low): 0.974
- normalized growth (locus YBR231C, strain swc5, active compounds read low): 1.01
- normalized growth (locus YBR279W, strain paf1, active compounds read low): 0.993
- normalized growth (locus YCL011C, strain gbp2, active compounds read low): 1.01
- normalized growth (locus YCL016C, strain dcc1, active compounds read low): 0.994
- normalized growth (locus YCL029C, strain bik1, active compounds read low): 1
- normalized growth (locus YCL061C, strain MRC1, active compounds read low): 0.993
- normalized growth (locus YCL069W, strain vba3, active compounds read low): 1
- normalized growth (locus YCR088W, strain abp1, active compounds read low): 1.01
- normalized growth (locus YDL005C, strain med2, active compounds read low): 1.01
- normalized growth (locus YDL035C, strain GPR1, active compounds read low): 0.937
- normalized growth (locus YDL040C, strain nat1, active compounds read low): 0.989
- normalized growth (locus YDL074C, strain BRE1, active compounds read low): 0.916
- normalized growth (locus YDL101C, strain DUN1, active compounds read low): 0.96
- normalized growth (locus YDL134C, strain PPH21, active compounds read low): 0.863 (active)
- normalized growth (locus YDL185W, strain tfp1, active compounds read low): 0.994
- normalized growth (locus YDL192W, strain arf1, active compounds read low): 0.956
- normalized growth (locus YDR001C, strain nth1, active compounds read low): 1.01
- normalized growth (locus YDR069C, strain doa4, active compounds read low): 1.01
- normalized growth (locus YDR101C, strain arx1, active compounds read low): 0.977
- normalized growth (locus YDR137W, strain rgp1, active compounds read low): 0.961
- normalized growth (locus YDR159W, strain sac3, active compounds read low): 1.03
- normalized growth (locus YDR162C, strain NBP2, active compounds read low): 0.778 (active)
- normalized growth (locus YDR195W, strain ref2): 1.01
- normalized growth (locus YDR297W, strain sur2, active compounds read low): 0.996
- normalized growth (locus YDR318W, strain mcm21, active compounds read low): 0.953
- normalized growth (locus YDR334W, strain swr1, active compounds read low): 1.01
- normalized growth (locus YDR335W, strain msn5, active compounds read low): 0.999
- normalized growth (locus YDR388W, active compounds read low): 0.991
- normalized growth (locus YDR392W, strain spt3, active compounds read low): 0.917
- normalized growth (locus YDR502C, strain sam2, active compounds read low): 0.95
- normalized growth (locus YEL003W, strain gim4, active compounds read low): 0.982
- normalized growth (locus YEL037C, strain rad23, active compounds read low): 1.01
- normalized growth (locus YEL061C, strain CIN8 (second series), active compounds read low): 1.01
- normalized growth (locus YEL061C, strain CIN8, active compounds read low): 0.974
- normalized growth (locus YER015W, strain faa2, active compounds read low): 0.996
- normalized growth (locus YER016W, strain bim1, active compounds read low): 1
- normalized growth (locus YER110C, active compounds read low): 0.98
- normalized growth (locus YER111C, strain swi4, active compounds read low): 1
- normalized growth (locus YER155C, strain BEM2 (second series), active compounds read low): 0.895
- normalized growth (locus YER155C, strain BEM2, active compounds read low): 1.01
- normalized growth (locus YER167W, strain BCK2, active compounds read low): 0.947
- normalized growth (locus YFR010W, strain ubp6, active compounds read low): 1
- normalized growth (locus YGL078C, strain dbp3, active compounds read low): 0.995
- normalized growth (locus YGL086W, strain mad1, active compounds read low): 0.927 (active)
- normalized growth (locus YGL167C, strain pmr1, active compounds read low): 1.01
- normalized growth (locus YGL173C, strain kem1, active compounds read low): 1
- normalized growth (locus YGL227W, strain vid30, active compounds read low): 1.01
- normalized growth (locus YGL240W, strain doc1, active compounds read low): 0.964
- normalized growth (locus YGL248W, strain PDE1, active compounds read low): 0.907
- normalized growth (locus YGL253W, strain hxk2, active compounds read low): 1.02
- normalized growth (locus YGR078C, strain PAC10, active compounds read low): 0.805 (active)
- normalized growth (locus YGR135W, strain pre9, active compounds read low): 0.931
- normalized growth (locus YGR229C, strain SMI1, active compounds read low): 0.722 (active)
- normalized growth (locus YGR252W, strain gcn5, active compounds read low): 0.952
- normalized growth (locus YHR013C, strain ard1, active compounds read low): 1.04
- normalized growth (locus YHR027C, strain rpn1, active compounds read low): 1.01
- normalized growth (locus YHR030C, strain SLT2, active compounds read low): 0.984 and 1.06
- normalized growth (locus YHR079C, strain IRE1 (second series), active compounds read low): 0.98
- normalized growth (locus YHR079C, strain IRE1, active compounds read low): 1.02
- normalized growth (locus YHR094C, strain hxt1, active compounds read low): 0.993
- normalized growth (locus YHR129C, strain ARP1, active compounds read low): 0.957
- normalized growth (locus YHR142W, strain chs7, active compounds read low): 1.01
- normalized growth (locus YHR200W, strain rpn10, active compounds read low): 0.963
- normalized growth (locus YIL066C, strain RNR3, active compounds read low): 0.875
- normalized growth (locus YIL073C, strain SPO22, active compounds read low): 0.916
- normalized growth (locus YIL125W, strain kgd1, active compounds read low): 0.998
- normalized growth (locus YIR030C, strain dcg1, active compounds read low): 0.972
- normalized growth (locus YJL092W, strain hpr5, active compounds read low): 1.01
- normalized growth (locus YJL095W, strain BCK1 (second series), active compounds read low): 1.01
- normalized growth (locus YJL095W, strain BCK1, active compounds read low): 0.891 and 1.06
- normalized growth (locus YJL115W, strain asf1, active compounds read low): 1.01
- normalized growth (locus YJL129C, strain trk1, active compounds read low): 1.04
- normalized growth (locus YJL134W, strain LCB3, active compounds read low): 0.99
- normalized growth (locus YJL154C, strain vps35, active compounds read low): 0.997
- normalized growth (locus YJL164C, strain tpk1, active compounds read low): 0.984
- normalized growth (locus YJL166W, strain qcr8, active compounds read low): 0.991
- normalized growth (locus YJL168C, strain set2, active compounds read low): 0.992
- normalized growth (locus YJL187C, strain SWE1 (second series), active compounds read low): 0.937
- normalized growth (locus YJL187C, strain SWE1, active compounds read low): 1
- normalized growth (locus YJR043C, strain POL32, active compounds read low): 0.889
- normalized growth (locus YJR066W, strain TOR1, active compounds read low): 1
- normalized growth (locus YJR075W, strain HOC1, active compounds read low): 0.929
- normalized growth (locus YKL009W, strain mrt4, active compounds read low): 0.956
- normalized growth (locus YKL068W, active compounds read low): 1.05
- normalized growth (locus YKL085W, strain MDH1 (second series), active compounds read low): 0.978
- normalized growth (locus YKL085W, strain MDH1, active compounds read low): 0.978
- normalized growth (locus YKL160W, strain elf1, active compounds read low): 0.987
- normalized growth (locus YKR001C, strain vps1, active compounds read low): 0.887 (active)
- normalized growth (locus YKR026C, strain gcn3, active compounds read low): 1.01
- normalized growth (locus YKR091W, strain srl3, active compounds read low): 1.01
- normalized growth (locus YLL001W, strain dnm1, active compounds read low): 0.978
- normalized growth (locus YLL026W, active compounds read low): 1
- normalized growth (locus YLL041C, strain sdh2, active compounds read low): 1.01
- normalized growth (locus YLR027C, strain aat2, active compounds read low): 1.01
- normalized growth (locus YLR039C, strain RIC1, active compounds read low): 0.64 (active)
- normalized growth (locus YLR058C, strain SHM2, active compounds read low): 0.958
- normalized growth (locus YLR102C, strain apc9, active compounds read low): 0.978
- normalized growth (locus YLR113W, strain HOG1, active compounds read low): 1.02
- normalized growth (locus YLR221C, strain rsa3, active compounds read low): 0.992
- normalized growth (locus YLR258W, strain gsy2, active compounds read low): 1.01
- normalized growth (locus YLR262C, strain YPT6 (second series), active compounds read low): 0.969
- normalized growth (locus YLR262C, strain YPT6, active compounds read low): 0.551 (active)
- normalized growth (locus YLR268W, strain sec22, active compounds read low): 0.925
- normalized growth (locus YLR320W, strain mms22, active compounds read low): 0.983
- normalized growth (locus YLR330W, strain CHS5, active compounds read low): 0.882 (active)
- normalized growth (locus YLR342W, strain FKS1 (second series), active compounds read low): 0.794
- normalized growth (locus YLR342W, strain FKS1, active compounds read low): 1.02
- normalized growth (locus YLR357W, strain rsc2, active compounds read low): 0.988
- normalized growth (locus YLR370C, strain arc18, active compounds read low): 1.01
- normalized growth (locus YLR371W, strain rom2, active compounds read low): 0.973
- normalized growth (locus YLR384C, strain iki3, active compounds read low): 1.01
- normalized growth (locus YLR418C, strain cdc73, active compounds read low): 0.823 (active)
- normalized growth (locus YML016C, strain PPZ1, active compounds read low): 0.976
- normalized growth (locus YML032C, strain rad52, active compounds read low): 0.965
- normalized growth (locus YML120C, strain ndi1, active compounds read low): 0.998
- normalized growth (locus YML124C, strain tub3, active compounds read low): 0.971
- normalized growth (locus YMR058W, strain fet3, active compounds read low): 1
- normalized growth (locus YMR078C, strain ctf18, active compounds read low): 0.963
- normalized growth (locus YMR125W, strain sto1, active compounds read low): 1.02
- normalized growth (locus YMR129W, active compounds read low): 1
- normalized growth (locus YMR205C, strain PFK2, active compounds read low): 0.997
- normalized growth (locus YMR223W, strain ubp8, active compounds read low): 0.971
- normalized growth (locus YMR231W, strain pep5, active compounds read low): 0.986
- normalized growth (locus YMR263W, strain SAP30, active compounds read low): 0.966
- normalized growth (locus YMR307W, strain GAS1, active compounds read low): 0.966
- normalized growth (locus YNL067W, strain RPL9B, active compounds read low): 0.943
- normalized growth (locus YNL071W, strain lat1, active compounds read low): 1.01
- normalized growth (locus YNL153C, strain GIM3, active compounds read low): 0.93
- normalized growth (locus YNL183C, strain NPR1, active compounds read low): 0.975
- normalized growth (locus YNL209W, strain ssb2, active compounds read low): 0.996
- normalized growth (locus YNL233W, strain BNI4, active compounds read low): 0.815 (active)
- normalized growth (locus YNL248C, strain rpa49, active compounds read low): 0.986
- normalized growth (locus YNL250W, strain rad50, active compounds read low): 1
- normalized growth (locus YNL271C, strain bni1, active compounds read low): 0.979
- normalized growth (locus YNL298W, strain CLA4, active compounds read low): 0.982
- normalized growth (locus YNL307C, strain MCK1, active compounds read low): 0.674 (active)
- normalized growth (locus YNL322C, strain KRE1 (second series), active compounds read low): 1.01
- normalized growth (locus YNL322C, strain KRE1, active compounds read low): 0.945
- normalized growth (locus YNR049C, strain mso1, active compounds read low): 1.02
- normalized growth (locus YNR052C, strain pop2, active compounds read low): 0.997
- normalized growth (locus YOL012C, strain htz1): 0.678
- normalized growth (locus YOL147C, strain pex11, active compounds read low): 0.975
- normalized growth (locus YOR001W, strain rrp6, active compounds read low): 0.997
- normalized growth (locus YOR061W, strain CKA2, active compounds read low): 0.978
- normalized growth (locus YOR069W, strain VPS5, active compounds read low): 0.982
- normalized growth (locus YOR070C, strain gyp1, active compounds read low): 0.981
- normalized growth (locus YOR080W, strain dia2, active compounds read low): 1
- normalized growth (locus YOR083W, strain WHI5, active compounds read low): 0.981
- normalized growth (locus YOR106W, strain vam3, active compounds read low): 0.981
- normalized growth (locus YOR136W, strain idh2, active compounds read low): 1
- normalized growth (locus YOR144C, strain elg1, active compounds read low): 0.975
- normalized growth (locus YOR184W, strain ser1, active compounds read low): 0.811 (active)
- normalized growth (locus YOR231W, strain MKK1, active compounds read low): 1.04
- normalized growth (locus YOR265W, strain rbl2, active compounds read low): 1.02
- normalized growth (locus YOR270C, strain vph1, active compounds read low): 0.973
- normalized growth (locus YOR290C, strain snf2, active compounds read low): 0.962
- normalized growth (locus YOR316C, strain cot1, active compounds read low): 0.993
- normalized growth (locus YPL051W, strain arl3, active compounds read low): 0.978
- normalized growth (locus YPL078C, strain atp4, active compounds read low): 0.968
- normalized growth (locus YPL106C, strain sse1, active compounds read low): 1.02
- normalized growth (locus YPL240C, strain hsp82, active compounds read low): 1
- normalized growth (locus YPL256C, strain CLN2, active compounds read low): 1.05
- normalized growth (locus YPR119W, strain clb2, active compounds read low): 0.975
- normalized growth (locus YPR141C, strain kar3, active compounds read low): 0.991
- normalized growth (locus YPR163C, strain tif3, active compounds read low): 0.849 (active)
- normalized growth (locus YPR167C, strain met16, active compounds read low): 0.963
- normalized growth (strain wtn01, active compounds read low): 0.931
